Test results: PubChem BioAssay AID588651 (The Scripps Research Institute Molecular Screening Center, 2011)
Activity calls are given as the source filed them. Cut-off read from the data, not from the text of the source: active = inhibition above about 65%; inactive = the rest.

System: Antitargets
Experiment: Fam108b inhibitors and proteome off-target selectivity – biochemical, gel-based ABPP, recombinant soluble Fam108b, HTS hits, complex proteome, late-stage follow-up (AID 588651);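 note: Fam108b spiked into mouse brain membrane proteome; tested at 20 µM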
Conditions: FP-rhodamine labeling in proteome

outcome, active:
CCc1cc(C(Cc2ccc3ccccc3n2)=NO)c(O)cc1O, Cc1c(O)ccc(C=NNc2nc(-c3cccnc3)nc3ccccc23)c1O, O=C(Nc1ccc(F)cc1)Nc1ccc(N2CCCC2)c(S(=O)(=O)Nc2ccccc2Cl)c1

outcome, inactive:
COc1cccc(-n2c(SCc3cc(=O)oc4cc(O)c(O)cc34)nc3ccccc3c2=O)c1, Cc1cc(NN=Cc2c(O)ccc3ccccc23)nc(-c2ccccc2O)n1, CN(c1ccccc1)S(=O)(=O)c1ccc(NC(=O)c2ccc(-c3ccccc3)cc2)cc1, CSC[C@@H]1NC(=S)N(c2ccc(C)cc2)C1=O, Nc1cc2nsnc2cc1Br, O=C(Nc1cccc(-c2csc(Nc3ccc(Cl)cc3)n2)c1)c1cc([N+](=O)[O-])cc(C(F)(F)F)c1, O=S(=O)(c1cc(O)ccc1O)c1cccc2c(S(=O)(=O)c3cc(O)ccc3O)cccc12, COc1ccc(NC(=S)Nc2ccc3nsnc3c2)cc1, COc1ccc(-c2csc3nc(-c4ccccc4OC)oc(=O)c23)cc1, Cc1ccccc1NC1=C/C(=N\S(=O)(=O)c2cccs2)c2ccccc2C1=O, O=C(CCCSc1ccccc1)Nc1nc(-c2ccco2)c(-c2ccco2)s1, Cc1ccc(S(=O)(=O)/N=C2\C=C(Nc3cccc(C(=O)O)c3)C(=O)c3ccccc32)cc1, COc1cc(-c2nc(-c3ccc4c(c3)-c3ccccc3S4(=O)=O)c(-c3ccccc3)[nH]2)cc(OC)c1O, CC1CCCCN1S(=O)(=O)c1ccc(C(=O)Nc2ccccc2-c2nc3ccccc3[nH]2)cc1 (stereo not drawn), Oc1ccc(C=NNc2ccnc3cc(Cl)ccc23)cc1O
